The whole screen tested about 5,500 compounds, of which about 2,000 (36%) were called active. Inconclusive results (about 18%) are left out. Rule as the data show it: active = normalized growth mostly below about 0.91 (no sharp cut-off); inconclusive = no clear call, values can overlap the other calls; inactive = mostly above about 0.92. The list shows a part of the results.
Experiment: chemical genetic growth profiling, strain panel (AID 1159580);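 also: tested at 20 µM; growth read once vehicle control cultures reached saturation at 30 °C; 1 = growth at the plate median or of vehicle wells; lower values mean less growth of the strain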
Settings: growth OD
[1] = S. cerevisiae deletion strains, locus YGR078C, strain PAC10, active compounds read low
[2] = S. cerevisiae deletion strains, locus YNL153C, strain GIM3, active compounds read low
[3] = S. cerevisiae deletion strains, locus YNL322C, strain KRE1, active compounds read low
[4] = S. cerevisiae deletion strains, locus YPL055C, strain LGE1, active compounds read low
[5] = S. cerevisiae deletion strains, locus YDL101C, strain DUN1, active compounds read low
[6] = S. cerevisiae deletion strains, locus YHR030C, strain SLT2, active compounds read low

Measured: normalized growth

COc1cc(C(O)CO)ccc1O (centres undefined)
inactive: S. cerevisiae deletion strains, locus YAL040C, strain CLN3, active compounds read low 0.993 | S. cerevisiae deletion strains, locus YCL061C, strain MRC1 (second series), active compounds read low 0.985 | S. cerevisiae deletion strains, locus YDR363W, strain ESC2, active compounds read low 0.995 | S. cerevisiae deletion strains, locus YER002W, strain NOP16, active compounds read low 0.988 | [1] 0.982 | S. cerevisiae deletion strains, locus YNL128W, strain TEP1, active compounds read low 0.991 | [2] 1.04 | S. cerevisiae deletion strains, locus YNL175C, strain NOP13, active compounds read low 0.998 | S. cerevisiae deletion strains, locus YNL197C, strain WHI3, active compounds read low 1 | S. cerevisiae deletion strains, locus YNL224C, strain SQS1, active compounds read low 0.988 | [3] 0.992 | S. cerevisiae deletion strains, locus YOR083W, strain WHI5 (second series), active compounds read low 1.08 | [4] 0.968

N#CCCN(CC1CCCO1)C(=S)Nc1cc(C(F)(F)F)cc(C(F)(F)F)c1 (centres undefined)
inactive: S. cerevisiae deletion strains, locus YAL013W, strain DEP1, active compounds read low 1.01 | S. cerevisiae deletion strains, locus YBR229C, strain ROT2, active compounds read low 0.965 | S. cerevisiae deletion strains, locus YCL061C, strain MRC1, active compounds read low 0.994 | [5] 0.991 | S. cerevisiae deletion strains, locus YDL134C, strain PPH21, active compounds read low 0.95 | S. cerevisiae deletion strains, locus YDR150W, strain NUM1, active compounds read low 0.953 | S. cerevisiae deletion strains, locus YEL061C, strain CIN8, active compounds read low 0.982 | [1] 0.985 | [6] 0.882 | S. cerevisiae deletion strains, locus YHR087W, strain rtc3, active compounds read low 0.979 | S. cerevisiae deletion strains, locus YJL187C, strain SWE1, active compounds read low 1 | S. cerevisiae deletion strains, locus YJR043C, strain POL32, active compounds read low 0.938 | S. cerevisiae deletion strains, locus YJR075W, strain HOC1, active compounds read low 0.918 | S. cerevisiae deletion strains, locus YKL190W, strain CNB1, active compounds read low 1.02 | S. cerevisiae deletion strains, locus YLR039C, strain RIC1, active compounds read low 0.86 | S. cerevisiae deletion strains, locus YLR058C, strain SHM2 (second series), active compounds read low 1.01 | S. cerevisiae deletion strains, locus YLR085C, strain ARP6, active compounds read low 0.85 | S. cerevisiae deletion strains, locus YLR262C, strain YPT6, active compounds read low 0.908 | S. cerevisiae deletion strains, locus YML094W, strain GIM5, active compounds read low 0.888 | S. cerevisiae deletion strains, locus YMR219W, strain ESC1, active compounds read low 0.996 | S. cerevisiae deletion strains, locus YMR263W, strain SAP30, active compounds read low 0.978 | [2] 1 | S. cerevisiae deletion strains, locus YNL298W, strain CLA4 (second series), active compounds read low 0.985 | [3] 1 | S. cerevisiae deletion strains, locus YOL006C, strain TOP1, active compounds read low 0.903 | [4] 0.866 | S. cerevisiae deletion strains, locus YPR135W, strain CTF4, active compounds read low 0.827 | S. cerevisiae strains, strain wild type, active compounds read low 1.02
active: S. cerevisiae deletion strains, locus YNR030W, strain Alg12, active compounds read low 0.829 | S. cerevisiae deletion strains, locus YPL241C, strain CIN2, active compounds read low 0.797

O=C(NCc1ccc(Cl)c(Cl)c1)c1cccnc1OCC(F)(F)F
inactive: S. cerevisiae deletion strains, locus YAR019C, strain CDC15, active compounds read low 0.956 | S. cerevisiae deletion strains, locus YBL105C, strain PKC1, active compounds read low 0.951 | S. cerevisiae deletion strains, locus YBR135W, strain CKS1, active compounds read low 0.947 | S. cerevisiae deletion strains, locus YBR136W, strain MEC1, active compounds read low 0.97 | S. cerevisiae deletion strains, locus YBR160W, strain CDC28, active compounds read low 0.961 | S. cerevisiae deletion strains, locus YDL017W, strain CDC7, active compounds read low 0.955 | S. cerevisiae deletion strains, locus YDL028C, strain MPS1, active compounds read low 0.97 | [5] 0.958 | S. cerevisiae deletion strains, locus YDL108W, strain KIN28, active compounds read low 0.947 | S. cerevisiae deletion strains, locus YDL132W, strain cdc53, active compounds read low 0.952 | S. cerevisiae deletion strains, locus YDL214C, strain PRR2, active compounds read low 0.971 | S. cerevisiae deletion strains, locus YDR052C, strain DBF4, active compounds read low 0.971 | S. cerevisiae deletion strains, locus YDR054C, strain cdc34, active compounds read low 0.958 | S. cerevisiae deletion strains, locus YDR226W, strain ADK1, active compounds read low 0.967 | S. cerevisiae deletion strains, locus YDR477W, strain SNF1, active compounds read low 0.974 | S. cerevisiae deletion strains, locus YER123W, strain YCK3, active compounds read low 0.949 | S. cerevisiae deletion strains, locus YER133W, strain GLC7, active compounds read low 0.961 | S. cerevisiae deletion strains, locus YFL009W, strain cdc4, active compounds read low 0.966 | S. cerevisiae deletion strains, locus YFL029C, strain CAK1, active compounds read low 0.955 | S. cerevisiae deletion strains, locus YFR003C, strain YPI1, active compounds read low 0.949 | S. cerevisiae deletion strains, locus YFR019W, strain FAB1, active compounds read low 0.97 | S. cerevisiae deletion strains, locus YFR028C, strain CDC14, active compounds read low 0.947 | S. cerevisiae deletion strains, locus YGR040W, strain KSS1, active compounds read low 0.965 | S. cerevisiae deletion strains, locus YGR052W, strain FMP48, active compounds read low 1.02 | S. cerevisiae deletion strains, locus YGR092W, strain DBF2, active compounds read low 0.932 | [6] 1.04 | S. cerevisiae deletion strains, locus YHR079C, strain IRE1, active compounds read low 1.03 | S. cerevisiae deletion strains, locus YHR082C, strain KSP1, active compounds read low 1.06 | S. cerevisiae deletion strains, locus YHR205W, strain SCH9, active compounds read low 0.95 | S. cerevisiae deletion strains, locus YIL147C, strain SLN1, active compounds read low 0.958 | S. cerevisiae deletion strains, locus YJL095W, strain BCK1, active compounds read low 1.02 | S. cerevisiae deletion strains, locus YJL128C, strain PBS2, active compounds read low 0.9 | S. cerevisiae deletion strains, locus YJL157C, strain FAR1, active compounds read low 0.973 | S. cerevisiae deletion strains, locus YJR016C, strain ILV3, active compounds read low 0.965 | S. cerevisiae deletion strains, locus YJR066W, strain TOR1 (second series), active compounds read low 0.972 | S. cerevisiae deletion strains, locus YJR066W, strain TOR1, active compounds read low 1.07 | S. cerevisiae deletion strains, locus YKL048C, strain ELM1, active compounds read low 0.951 | S. cerevisiae deletion strains, locus YKL067W, strain YNK1, active compounds read low 0.955 | S. cerevisiae deletion strains, locus YKL101W, strain HSL1, active compounds read low 0.968 | S. cerevisiae deletion strains, locus YKL193C, strain SDS22, active compounds read low 0.951 | S. cerevisiae deletion strains, locus YKL203C, strain TOR2, active compounds read low 1.04 | S. cerevisiae deletion strains, locus YLR113W, strain HOG1, active compounds read low 0.891 | S. cerevisiae deletion strains, locus YLR133W, strain CKI1, active compounds read low 0.965 | S. cerevisiae deletion strains, locus YLR403W, strain SFP1, active compounds read low 0.978 | S. cerevisiae deletion strains, locus YML070W, strain DAK1, active compounds read low 0.944 | S. cerevisiae deletion strains, locus YMR001C, strain CDC5, active compounds read low 0.937 | S. cerevisiae deletion strains, locus YMR205C, strain PFK2 (second series), active compounds read low 0.958 | S. cerevisiae deletion strains, locus YMR277W, strain FCP1, active compounds read low 0.947 | S. cerevisiae deletion strains, locus YNL006W, strain LST8, active compounds read low 0.968 | S. cerevisiae deletion strains, locus YNL020C, strain ARK1, active compounds read low 0.968 | S. cerevisiae deletion strains, locus YNL161W, strain CBK1, active compounds read low 0.971 | S. cerevisiae deletion strains, locus YNL183C, strain NPR1, active compounds read low 0.99 | S. cerevisiae deletion strains, locus YNL207W, strain RIO2, active compounds read low 0.968 | S. cerevisiae deletion strains, locus YNL222W, strain SSU72, active compounds read low 0.953 | S. cerevisiae deletion strains, locus YNL307C, strain MCK1 (second series), active compounds read low 0.957 | S. cerevisiae deletion strains, locus YOL078W, strain AVO1, active compounds read low 0.963 | S. cerevisiae deletion strains, locus YOL136C, strain PFK27, active compounds read low 0.968 | S. cerevisiae deletion strains, locus YOR061W, strain CKA2, active compounds read low 0.945 | S. cerevisiae deletion strains, locus YOR119C, strain RIO1, active compounds read low 1.01 | S. cerevisiae deletion strains, locus YOR231W, strain MKK1, active compounds read low 1.03 | S. cerevisiae deletion strains, locus YOR329C, strain SCD5, active compounds read low 0.969 | S. cerevisiae deletion strains, locus YPL031C, strain PHO85, active compounds read low 0.97 | S. cerevisiae deletion strains, locus YPL153C, strain RAD53, active compounds read low 0.968 | S. cerevisiae deletion strains, locus YPL204W, strain HRR25, active compounds read low 0.971 | S. cerevisiae deletion strains, locus YPL209C, strain IPL1, active compounds read low 0.968 | S. cerevisiae deletion strains, locus YPL256C, strain CLN2, active compounds read low 0.995 | S. cerevisiae deletion strains, locus YPR025C, strain CCL1, active compounds read low 0.964 | S. cerevisiae deletion strains, locus YPR106W, strain ISR1, active compounds read low 0.961 | S. cerevisiae deletion strains, locus YPR111W, strain DBF20, active compounds read low 0.958 | S. cerevisiae deletion strains, strain NNK1, active compounds read low 0.959 | S. cerevisiae deletion strains, strain TSCII, active compounds read low 0.958

— PubChem BioAssay AID1159580 (chemical genetic matrix, 2015)
